Measured values taken from ChEMBL document CHEMBL4513146, “CO-ADD screening of Karazin Kharkiv National University (Ukraine) compounds”.
Results with a measured potency or affinity are listed apart.

How the values were obtained:
Klebsiella pneumoniae = details: Concentration 32 ug.mL-1;; ASSAY_TEST Inhibition of Bacterial Growth; detection method Absorption (OD600); MEDIA CAMHB; plate type 384well; NBS; CORNING #3640; time 18 hr
Candida albicans = details: Concentration 32 ug.mL-1; ASSAY_TEST Inhibition of Fungal Growth; detection method Absorption (OD530)
Cryptococcus neoformans = details: Concentration 32 ug.mL-1; ASSAY_TEST Inhibition of Fungal Growth; detection method Resazurin; Absorption (OD600-OD570); plate type 384well; NBS; CORNING #3640

Structure (SMILES)	Inhibition (Klebsiella pneumoniae)	Inhibition (Candida albicans)	Inhibition (Cryptococcus neoformans)
COc1ccc(N(Cc2ccc(F)cc2)S(=O)(=O)c2ccc3nncn3c2)cc1	12.52%	2.69%	2.37%
Cc1c(Cl)cccc1NC(=O)Cn1nc2c(SCc3ccccc3)nccn2c1=O	1.96%	2.12%	-7.14%
Cc1ccc(CN(c2ccc(C(C)C)cc2)S(=O)(=O)c2cccn3c(C)nnc23)cc1	0.92%	1.03%	-9.63%
CCOc1ccc(-c2nc(CSc3nc4ccccc4n4c(C)nnc34)c(C)o2)cc1	11.43%	1.94%	-16.17%
Cc1ccccc1-c1noc(Cn2nc3ccc(-c4ccccc4)nn3c2=O)n1	4.12%	31.81%	-15.26%
Cc1cc2nn(CC(=O)Nc3ccccc3F)c(=O)n2c(Nc2ccc(C)c(F)c2)n1	4.36%	4.06%	-8.37%
COc1cccc(-n2ccn3c(SCC(=O)c4ccc(F)cc4)nnc3c2=O)c1	12.25%	2.59%	-11.08%
COc1ccccc1N1CCN(C(=O)Cn2nc3ccc(-c4ccccc4)nn3c2=O)CC1	2.09%	1.1%	-5.13%
CCc1ccc(N(Cc2ccc(OC)cc2)S(=O)(=O)c2cccn3c(C)nnc23)cc1	6.54%	3.18%	-10.92%
COc1cc(NC(=O)Cn2nc3ccc(SC4CCCCC4)nn3c2=O)cc(OC)c1	6.28%	4.08%	-40.43%
CCc1ccccc1Sc1nccn2c(=O)n(CC(=O)Nc3cccc(C)c3)nc12	4.48%	-0.7%	-3.25%
CCCn1c(=O)c2sccc2n2c(=O)n(CC(=O)c3ccc(OC)c(OC)c3)nc12	5.35%	-1.4%	-6.57%
O=C(Cn1nc2c(SCc3ccccc3)nccn2c1=O)NCc1ccccc1	-8.41%	20.32%	-13.69%
CC1CCN(C(=O)Cn2nc3n(Cc4cccs4)c(=O)c4sccc4n3c2=O)CC1	0.67%	6.15%	-10.95%
CC(C)c1nnc2c(SCC(=O)N3CCN(c4ccc(F)cc4)CC3)nc3ccccc3n12	12.93%	-0.12%	-22.8%
O=C(Cn1nc2c(Oc3ccccc3)nccn2c1=O)Nc1ccccc1Cl	5.8%	-0.88%	-12.94%
Cc1ccc(NC(=O)CSc2nnc3ccc(C(=O)Nc4cccc(F)c4)cn23)c(C)c1	2.38%	9.81%	-2.98%
COc1cccc(Cn2nc3ccc(-c4ccccc4)nn3c2=O)c1	7.25%	2.39%	-3.25%
Cc1ccc(-n2ccn3c(SCC(N)=O)nnc3c2=O)cc1C	20.66%	1.07%	-10.4%
COc1cc(OC)c(NC(=O)Cn2nc3c(N4CCOCC4)nccn3c2=O)cc1Cl	1.91%	3.65%	-8.41%
COc1cccc(Oc2nccn3c(=O)n(CC(=O)Nc4ccc(C)cc4Cl)nc23)c1	11.4%	4.48%	-10.48%

Structure (SMILES)	Inhibition (Klebsiella pneumoniae)	Inhibition (Candida albicans)	Inhibition (Cryptococcus neoformans)
O=c1c2sccc2n2c(=O)n(Cc3ccc(F)cc3)nc2n1Cc1cccs1	10.32%	43.23%	-26.83%
COc1ccc(N(Cc2cccc(F)c2)S(=O)(=O)c2ccc3nnc(C)n3c2)cc1	0.18%	7.1%	-3.46%
O=C(Cn1nc2c3cc(-c4ccc(F)cc4)nn3ccn2c1=O)Nc1ccc(Br)cc1	2.07%	14.76%	4.1%
Cc1ccc(-c2cc3c4nn(CC(=O)N5CCN(c6ccc(F)cc6)CC5)c(=O)n4ccn3n2)cc1C	7.51%	1.65%	-26.79%
O=c1n(Cc2ccc3c(c2)OCO3)nc2ccc(-c3ccccc3)nn12	13.28%	2.43%	-7.16%
O=c1n(Cc2cccc(C(F)(F)F)c2)nc2ccc(S(=O)(=O)N3CCCCC3)cn12	10.15%	0.06%	-10.55%
COc1ccccc1NC(=O)CSc1nnc2c(=O)n(-c3ccc(C)c(C)c3)ccn12	7.95%	1.21%	-7.82%
COC(=O)c1ccccc1NC(=O)CSc1nc2ccccc2n2c(C(C)C)nnc12	12.98%	-0.8%	-7.61%
COc1cccc(NC(=O)Cn2nc3ccc(SCc4ccc(Cl)cc4)nn3c2=O)c1	6.69%	11.57%	-15.62%
CCCNC(=O)Cn1nc2n(Cc3ccco3)c(=O)c3sccc3n2c1=O	8.71%	5.01%	-16.3%
Cc1cc(C)cc(NC(=O)CSc2nnc3c(=O)n(-c4ccc(Br)cc4)ccn23)c1	11.44%	6.21%	-22.2%
Cc1cc(C)c(NC(=O)Cn2nc3c(SCc4ccc(Cl)cc4)nccn3c2=O)c(C)c1	8.66%	25.19%	-17.24%
COc1cccc(Oc2nccn3c(=O)n(CC(=O)Nc4ccc(OC)c(Cl)c4)nc23)c1	9.28%	1.52%	-8.33%
CCN(C(=O)Cn1nc2nc(Nc3ccc(F)cc3)ccn2c1=O)c1ccccc1	8.48%	1.18%	-4.45%
Cc1cccc(NC(=O)Cn2nc3c(SCc4ccccc4)nccn3c2=O)c1C	5.49%	0.78%	-13.96%
COc1cc(NC(=O)Cn2nc3c4c5c(sc4ncn3c2=O)CCCC5)cc(OC)c1OC	9%	0.11%	-14.64%
CCCCN(C)C(=O)CSc1nnc2c(=O)n(Cc3ccc(F)cc3)ccn12	14.76%	-0.35%	-33.57%
Cc1cc2nn(CC(=O)NCc3ccco3)c(=O)n2c(Nc2ccc(C)c(F)c2)n1	7.94%	7.51%	-7.03%
Cc1cc2nn(CC(=O)Nc3ccccc3F)c(=O)n2c(Nc2ccc(F)c(C)c2)n1	9.21%	7.27%	-5.54%
CCCN(C)c1nccn2c(=O)n(CC(=O)Nc3cccc(Br)c3)nc12	8.58%	1.99%	-9.25%
CCOc1ccc(-n2ccn3c(SCC(=O)Nc4cc(OC)cc(OC)c4)nnc3c2=O)cc1	3.96%	2.98%	-7.81%

Structure (SMILES)	Inhibition (Klebsiella pneumoniae)	Inhibition (Candida albicans)	Inhibition (Cryptococcus neoformans)
Cc1nnc2ccc(S(=O)(=O)N(Cc3ccccc3F)c3ccc(F)cc3)cn12	5.62%	1.21%	-9.05%
O=C(Cn1nc2c3sc(N4CCCC4)nc3ncn2c1=O)Nc1ccc(F)c(Cl)c1	20.21%	4.41%	-11.29%
CCCCOc1ccc(-c2cc3c4nnc(SCC(=O)Nc5ccc(F)cc5)n4ccn3n2)cc1	3.87%	-1.37%	-16.65%
CCCCOc1ccc(-c2cc3c4nnc(SCC(=O)Nc5ccccc5Cl)n4ccn3n2)cc1	5.58%	2.9%	-20.67%
CCCCn1c(=O)c2sccc2n2c(=O)n(CC(=O)c3ccc(OC)c(OC)c3)nc12	19.59%	-0.04%	-27.81%
CC(C)c1ccc(NC(=O)CSc2nc3ccccc3n3cnnc23)cc1	3.82%	7.46%	-15.4%
CSc1ccc(CNC(=O)Cn2nc3c(Oc4ccccc4)nccn3c2=O)cc1	13.75%	0.62%	-8.38%
Cc1ccc(NC(=O)Cn2nc3c(N4CCOCC4)nccn3c2=O)cc1Cl	6.31%	3.12%	-5.46%
CCc1ccccc1Sc1nccn2c(=O)n(CC(=O)N3CCN(c4ccccc4F)CC3)nc12	1.78%	4.04%	-15.46%
COc1ccccc1-n1ccn2c(SCC(=O)NCc3ccc(Cl)cc3)nnc2c1=O	9.61%	4.77%	-6.31%
CC1CC(C)CN(c2nccn3c(=O)n(CC(=O)NCc4ccccc4Cl)nc23)C1 (stereo not drawn)	9.46%	-0.66%	-5.61%
COc1cccc(CN(c2ccc(C(C)C)cc2)S(=O)(=O)c2cccn3cnnc23)c1	13.52%	10.84%	-11.09%
COc1cccc(NC(=O)Cn2nc3ccc(-c4ccc(C)c(C)c4)nn3c2=O)c1	-6.86%	8.09%	-10.05%
Cc1ccc(Oc2nccn3c(=O)n(CC(=O)Nc4ccccc4F)nc23)cc1	2.86%	5.88%	-5.76%
Cc1ccc(NC(=O)CSc2nnc3c(=O)n(-c4ccc(C)c(C)c4)ccn23)c(Cl)c1	12.06%	0.25%	-10.04%
COC(=O)c1ccccc1NC(=O)Cn1nc2c(Oc3ccccc3)nccn2c1=O	8.23%	7%	-9.79%
Cc1ccc(C(=O)C(C)Sc2nnc3c(=O)n(-c4ccc(F)c(F)c4)ccn23)cc1C (stereo not drawn)	-0.54%	2.5%	-3.72%
O=C(Cn1nc2c3c4c(sc3ncn2c1=O)CCCC4)NCc1ccc(F)cc1	9.92%	15.82%	-14.13%
Cc1ccccc1Oc1nccn2c(=O)n(CC(=O)Nc3ccc(F)cc3F)nc12	11.95%	-0.38%	-8.47%
